Measured values as given in PubChem BioAssay (EPA / NIEHS).
Active and inactive are the calls of the source. How the source made its calls: active means hit-call score of the fitted dose curve at least 0.9, where 1 is the maximum; inactive means score below 0.9.

experiment: CCTE_Shafer_MEA_acute_per_network_burst_spike_number_mean: CCTE's Neural Acute Assay for Average Number of Spikes in a Network Burst, Shafer Lab (AID 2284019)
Procedure: CCTE_Shafer_MEA_acute assay is conducted using Axion Biosystems 48 well microelectrode array (MEA) plates and Maestro recording system. Each well of the MEA plate contains a grid of 16 microelectrodes embedded in the culture surface. Electrically active cells, such as neurons, can be cultured over the electrodes, and electrical activity in these cells can be recorded extracellularly. The spontaneous firing of neurons is captured from each electrode on a microsecond timescale providing both temporally and spatially precise data. […] The CCTE_Shafer_MEA_acute assay uses primary cultures of rat cortical neurons. As these cultures mature over time, neural networks develop functional activity and form cohesive networks in which electrical activity can be highly coordinated. Baseline 40-minute recordings are made on days post-plating 13 or 15, followed by a secondary 40-minute recording after chemical exposure.CCTE_Shafer_MEA_acute_per_network_burst_spike_number_mean is a component of the CCTE_Shafer_MEA_acute assay. It measures the average number of spikes (action potential firings) in a network burst (temporally-clustered group of spikes across multiple electrodes) as the total number of spikes in a network burst divided by the number of network bursts during a recording in a microelectrode array (MEA) using Axion Biosystems Maestro 768 channel amplifier with the AxIS adaptive spike detector. The recordings before and after chemical treatment are used to calculate a percent change in the mean number of spikes in a network burst in each well.Data from the assay component CCTE_Shafer_MEA_acute_per_network_burst_spike_number_mean was analyzed into 1 assay endpoint. This assay endpoint, CCTE_Shafer_MEA_acute_per_network_burst_spike_number_mean, was analyzed in the negative analysis fitting direction relative to DMSO as the negative control and baseline of activity. Using a type of functional reporter, gain or loss-of-signal activity can be used to understand electrical activity.
Spontaneous activity in the cortical cultures was recorded using an Axion Biosystems Maestro 768 channel amplifier and Axion Integrated Studios (AxIS) v1.8 (or later) software. The amplifier recorded from all channels simultaneously (gain = 1200 x; sampling rate = 12.5 kHz/channel): raw signals were filtered with a Butterworth band-pass filter (300-5000 Hz), which filters out slower local field potentials leaving only fast potentials, i.e., "spikes", arising from extracellular currents associated with action potentials (Pine 2006; Wheeler and Nam 2011). On-line spike detection of filtered signals was conducted with the AxIS adaptive spike detector, using a threshold of 8x the root mean squared (rms) noise on each channel. Any electrodes with rms noise levels greater than 5 uV were grounded (e.g., no data were recorded). Once grounded, an electrode was grounded for the duration of the experiment. All recordings were conducted at 37 C. Wells were deemed usable if on the day of the exposure >/= 10 electrodes were active (defined as >/= 5 spikes/min). On DIV 13 or 15, a minimum of three wells from one cortical culture preparation were treated with each compound (0.03-40 uM). Prior to recording baseline activity, each mwMEA plate was placed in the Maestro at 37 C and allowed to sit for 20 min while firing rates stabilized. Baseline activity (40 min) was recorded before the addition of each compound. An additional 40 min of spontaneous activity was recorded in the presence of each compound. Changes in network parameters relative to baseline were assessed following compound treatment.

SMILES | outcome | AC50
Clc1ccccc1C(c1ccccc1)(c1ccccc1)n1ccnc1 | inactive | 
COc1cc(C(=O)NC2CCN(C)CC2)ccc1Nc1ncc2c(n1)N(C1CCCC1)CC(F)(F)C(=O)N2C |  | 3.69 µM (active)
CN1C(=O)CC[C@H]1c1cccnc1 | inactive | 
Cc1cc2c(cc1C(F)(F)F)N(C(=O)Nc1ccc(Oc3cccnc3C)nc1)CC2 | inactive | 
c1ccc2n[nH]nc2c1 | inactive | 
C[C@]12CC[C@@H]3c4ccc(O)cc4CC[C@H]3[C@@H]1CC[C@H]2O | inactive | 
CCCCCCCCCCCCO | inactive | 
Cc1cn([C@H]2C[C@H](N=[N+]=[N-])[C@@H](CO)O2)c(=O)[nH]c1=O | inactive | 
CN(C)c1ccc(C(=C2C=CC(=[N+](C)C)C=C2)c2ccc(N(C)C)cc2)cc1 | inactive | 
CCCCOC(=O)c1ccc(O)cc1 | inactive | 
CCN(Cc1cccc(S(=O)(=O)O)c1)c1ccc(C(=C2C=CC(=[N+](CC)Cc3cccc(S(=O)(=O)O)c3)C=C2)c2ccccc2S(=O)(=O)[O-])cc1 | inactive | 
CC1=CC(=O)/C(=C(/C)O)C(=O)O1 | inactive | 
NC(=O)c1nc(-c2cccc(-c3cc(F)ccc3OCC(F)(F)C(F)(F)F)c2)n[nH]1 |  | 0.16 µM (active)
CN(C[C@@H](CC[N+]12CCC(C3CCCCC3)(CC1)CC2)c1ccc(Cl)c(Cl)c1)C(=O)c1cc(C(F)(F)F)cc(C(F)(F)F)c1 | inactive | 
O=C(O)c1ccccc1-n1cc(C(=O)O)c(=O)c2cc(Nc3c(F)cc(F)cc3Cl)c(Cl)cc21 | inactive | 
OC12N=C(c3ccccc3)SC1Cc1cc(Cl)ccc12 (stereo unspecified) | inactive | 

SMILES | outcome | AC50
O=C1O[C@H]([C@@H](O)CO)C(O)=C1O | inactive | 
CC(=O)N1CCN(c2ccc(OC[C@H]3CO[C@](Cn4ccnc4)(c4ccc(Cl)cc4Cl)O3)cc2)CC1 | inactive | 
CC(C)(c1cc(Br)c(O)c(Br)c1)c1cc(Br)c(O)c(Br)c1 | inactive | 
NCc1cccc(C2CCN(C(=O)c3ccc(C#Cc4ccccc4F)o3)CC2)c1 | inactive | 
CCCCCCCCOC(=O)c1cc(O)c(O)c(O)c1 | inactive | 
CC/C(=C(/CC)c1ccc(O)cc1)c1ccc(O)cc1 |  | 5.3 µM (active)
O=c1[nH]sc2ccccc12 | inactive | 
CN(C)C(=O)C1(N2CCCCC2)CCN(CC[C@@]2(c3ccc(Cl)c(Cl)c3)CN(C(=O)c3ccccc3)CCO2)CC1 |  | 2.5 µM (active)
CC[C@@H]1C[C@H](N(Cc2cc(C(F)(F)F)cc(C(F)(F)F)c2)C(C)=O)c2cc(C(F)(F)F)ccc2N1C(=O)OC(C)C | inactive | 
CC(C)(C)c1cc(/C=C2\SC(N)=NC2=O)cc(C(C)(C)C)c1O | inactive | 
CCN(CC)C(=O)c1cc(S(=O)(=O)Cc2ccccc2)c(N2CCC(c3ccccc3)CC2)cc1N(CC)CCN(C)C |  | 1.57 µM (active)
COc1cccc([C@H](O)C2CCN(CCc3ccc(F)cc3)CC2)c1OC | inactive | 
CO[C@H]1/C=C/O[C@@]2(C)Oc3c(C)c(O)c4c(O)c(c(/C=N/N5CCN(C)CC5)c(O)c4c3C2=O)NC(=O)/C(C)=C\C=C\[C@H](C)[C@H](O)[C@@H](C)[C@@H](O)[C@@H](C)[C@H](OC(C)=O)[C@@H]1C |  | 12.5 µM (active)
Cc1c2ccccc2c(C)c2c1ccc1ccccc12 | inactive | 
CC(O)CC(C)(C)O (stereo unspecified) | inactive | 
